Compound activity (PubChem BioAssay)
miR122 inh = raises miR-122 sensor activity in Huh7 cells | hit rate 0.14% among 340,000 | activation, % at 12.5 µM | Huh7 psiCHECK-miR122 Renilla luciferase sensor, 48 h;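 active = mean activation of 30% or more, with every replicate also reaching 30%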;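 note: higher luciferase signal means stronger suppression of miR-122 activity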
Hits are given with their value; - = inactive. This is one part of a sample in which hits are shown more often than they occur.

SMILES	miR122 inh
CCCCOc1ccccc1C1CC(=O)NC2=C1C(=O)CCC2 (stereo not drawn)	-
C/C=C/c1ccc2c(c1)O[C@H](CN(C)C(=O)CC1CC1)[C@H](C)CN([C@H](C)CO)S2(=O)=O	-
C[C@H](CO)N1C[C@H](C)[C@H](CN(C)C(=O)C2CCOCC2)Oc2cc(-c3ccc(F)cc3)ccc2S1(=O)=O	-
CN(C)c1ccc(/C=C/c2ccc3ccccc3[n+]2C)cc1	49
S=C(Nc1ccc(Cl)cc1Cl)NC1CCCCC1	-
C[C@H]1CN([C@@H](C)CO)C(=O)c2cccc(NC(=O)Nc3ccc(C(F)(F)F)cc3)c2O[C@@H]1CN(C)CC1CCCCC1	-
C[C@H]1CN([C@@H](C)CO)C(=O)c2cc(/C=C/c3ccccc3)cnc2O[C@@H]1CN(C)S(=O)(=O)c1ccc(F)cc1	-
c1ccc(CCNc2nnnn2-c2ccccc2)cc1	46
COc1ccc(NS(=O)(=O)c2cc(NS(=O)(=O)c3cccs3)ccc2C)cc1	-
O=S(=O)(/N=C(/Nc1ccc(Cl)c(S(=O)(=O)N2CCOCC2)c1)c1ccc(F)cc1)c1ccccc1	-
O=c1c[n+]([O-])c2ccccc2n1OCc1c(F)cccc1F	-
CC1CCCC(NC(=O)COC(=O)c2ccccc2NC(=O)c2ccco2)C1C (stereo not drawn)	-
C[C@@H]1CN([C@@H](C)CO)S(=O)(=O)c2ccc(C#CCC3CCCC3)cc2O[C@H]1CN(C)C(=O)CN(C)C	-
COCC(=O)N(C)C[C@H]1Oc2cc(C#Cc3cccnc3)ccc2S(=O)(=O)N([C@@H](C)CO)C[C@@H]1C	55
C[C@@H]1CN([C@@H](C)CO)C(=O)c2cc(C#Cc3ccccn3)cnc2O[C@H]1CN(C)CC1CCOCC1	-
C[C@@H]1CN([C@H](C)CO)C(=O)c2cc(Br)cnc2O[C@@H]1CN(C)Cc1ccccn1	-
CNC(=O)C[C@@H]1CC[C@@H]2[C@H](COc3ccc(NC(=O)Nc4cccc(C)c4)cc3C(=O)N2C)O1	47
CC(C)CC#Cc1cnc2c(c1)C(=O)N([C@@H](C)CO)C[C@H](C)[C@@H](CN(C)C(=O)Cc1ccccc1)O2	-
CC(C)NC(=O)N(C)C[C@H]1Oc2ncc(C3=CCCCC3)cc2C(=O)N([C@@H](C)CO)C[C@@H]1C	-
C[C@@H]1CN([C@H](C)CO)S(=O)(=O)c2ccc(C#CCN(C)C)cc2O[C@H]1CN(C)C(=O)CN(C)C	-
CC(=O)N(C)C[C@H]1Oc2cc(C#CC3CCCCC3)ccc2S(=O)(=O)N([C@H](C)CO)C[C@H]1C	-
CNC(=O)C[C@@H]1CC[C@H]2[C@@H](COc3ccc(NC(=O)NC(C)C)cc3C(=O)N2C)O1	70
CCCN(C)C[C@H]1Oc2ncc(C#Cc3ccc(F)cc3)cc2C(=O)N([C@@H](C)CO)C[C@H]1C	-
COc1ccc(-c2cnc3c(c2)C(=O)N([C@H](C)CO)C[C@H](C)[C@H](CN(C)S(=O)(=O)c2ccc(C)cc2)O3)cc1	-
CNC[C@@H]1Oc2cc(C#Cc3cccc(OC)c3)ccc2S(=O)(=O)N([C@@H](C)CO)C[C@@H]1C	49
SMILES	miR122 inh
C[C@H](CO)N1C[C@H](C)[C@H](CN(C)Cc2ccncc2)Oc2ncc(C#CC(C)(C)O)cc2C1=O	-
C[C@H]1CN([C@@H](C)CO)C(=O)c2cc(-c3cccc(C(=O)N(C)C)c3)cnc2O[C@@H]1CN(C)S(=O)(=O)c1ccc(F)cc1	-
O=C(Nc1ccc(S(=O)(=O)Nc2nccs2)cc1)c1cc(-c2ccccc2Cl)nc2ccccc12	-
C[C@@H](O)C#Cc1cnc2c(c1)C(=O)N([C@@H](C)CO)C[C@H](C)[C@@H](CN(C)C(=O)CN(C)C)O2	-
C[C@@H]1CN([C@@H](C)CO)S(=O)(=O)c2ccc(-c3cncnc3)cc2O[C@H]1CN(C)Cc1ccccn1	-
O=C(C1CCCCC1)N1C[C@H]2[C@@H](c3ccccc31)[C@@H](CO)N2C(=O)c1ccccc1	-
Cc1ccc(Cl)cc1NC(=S)N(CCCN1CCOCC1)Cc1ccccn1	-
C[C@@H]1CN([C@@H](C)CO)S(=O)(=O)c2ccc(C#CC3(O)CCCC3)cc2O[C@@H]1CN(C)C(=O)c1cccnc1	47
C[C@H]1CN([C@@H](C)CO)S(=O)(=O)c2ccc(C#Cc3ccc(F)cc3)cc2O[C@H]1CN(C)S(C)(=O)=O	-
COCC(=O)N(C)C[C@H]1Oc2cc(C#Cc3cccnc3)ccc2S(=O)(=O)N([C@@H](C)CO)C[C@H]1C	59
CC(C)C#Cc1ccc2c(c1)O[C@@H](CN(C)C(=O)c1ccccc1)[C@@H](C)CN([C@@H](C)CO)S2(=O)=O	-
Cc1cc(C)c(C)c(S(=O)(=O)NC2CCCCC2)c1C	-
CCC(=O)N(C)C[C@@H]1Oc2ncc(C#CC3(O)CCCC3)cc2C(=O)N([C@@H](C)CO)C[C@@H]1C	-
COCC(=O)N(C)C[C@@H]1Oc2cc(-c3ccccc3)ccc2S(=O)(=O)N([C@@H](C)CO)C[C@@H]1C	-
COc1cccc(NC(=O)N(C)C[C@@H]2Oc3cc(C#Cc4ccncc4)ccc3S(=O)(=O)N([C@H](C)CO)C[C@@H]2C)c1	-
COc1cccc(-c2cnc3c(c2)C(=O)N([C@H](C)CO)C[C@@H](C)[C@@H](CN(C)Cc2ccccc2)O3)c1	-
CO[C@H]1CN(C)C(=O)c2ccc(NC(=O)C3CCC3)cc2OC[C@@H](C)NC[C@@H]1C	-
C[C@@H]1CN([C@@H](C)CO)S(=O)(=O)c2ccc(C#Cc3ccncc3)cc2O[C@@H]1CN(C)C(=O)C1CCCCC1	-
CC(C)CC#Cc1cnc2c(c1)C(=O)N([C@H](C)CO)C[C@@H](C)[C@H](CN(C)C(=O)Nc1cccc(F)c1)O2	-
CN1C(=O)c2cc(NC(=O)C3CC3)ccc2OC[C@@H]2O[C@H](CC(=O)NCCN3CCCC3)CC[C@H]21	45
C/C=C/c1ccc2c(c1)O[C@H](CN(C)C(=O)Cc1cccnc1)[C@H](C)CN([C@H](C)CO)S2(=O)=O	43
CO[C@H]1CN(C)C(=O)c2cc(NC(=O)Nc3ccccc3)ccc2OC[C@H](C)NC[C@H]1C	-
C[C@@H]1CN([C@H](C)CO)C(=O)c2cc(/C=C/c3ccccc3)cnc2O[C@@H]1CN(C)C(=O)Nc1ccccc1F	-
CNC[C@H]1Oc2cc(C#CC(C)C)ccc2S(=O)(=O)N([C@@H](C)CO)C[C@H]1C	-
Cc1ccc(-c2cnc3c(c2)C(=O)N([C@@H](C)CO)C[C@@H](C)[C@H](CN(C)C(=O)Cc2ccncc2)O3)cc1	-
SMILES	miR122 inh
Cc1c(NC(=O)NC2CCCCC2)cccc1[N+](=O)[O-]	-
CC(C)C#Cc1ccc2c(c1)O[C@H](CN(C)C(=O)c1ccccc1)[C@H](C)CN([C@@H](C)CO)S2(=O)=O	-
C/C=C/c1cnc2c(c1)C(=O)N([C@@H](C)CO)C[C@H](C)[C@H](CN(C)C(=O)Nc1cccc(OC)c1)O2	-
O=C(/C=C/c1cccs1)c1cc(Br)ccc1OC(=O)N1CCOCC1	-
O=C(Nc1ccc(S(=O)(=O)NCCc2ccccc2)cc1)c1ccco1	-
C[C@H](O)C#Cc1ccc2c(c1)O[C@@H](CN(C)CC1CCOCC1)[C@H](C)CN([C@@H](C)CO)S2(=O)=O	-
C[C@H]1CN([C@@H](C)CO)C(=O)c2cc(/C=C/c3ccccc3)cnc2O[C@@H]1CN(C)C(=O)c1ccncc1	-
COc1ccc(-c2cnc3c(c2)C(=O)N([C@@H](C)CO)C[C@@H](C)[C@@H](CN(C)C(=O)Cc2ccccc2)O3)cc1	-
CC(C)C#Cc1cnc2c(c1)C(=O)N([C@@H](C)CO)C[C@@H](C)[C@H](CN(C)C(=O)c1ccccc1)O2	-
